# This is a sample that favours compounds with a hit; in the whole collection about 4.5% have one here.
# Gli-Sufu antag – Gli-Sufu pathway antagonists, primary screen, luciferase luminescence, Sufu-KO-LIGHT cells, uHTS. inhibition, % at 5 µM. 340,000 compounds, 0.74% hits. Sufu-KO-LIGHT fibroblasts, Gli luciferase reporter luminescence;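 active = inhibition above about 55%, limit read from the data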;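 also: 0% = DMSO-treated cells and 100% = wells with medium but no cells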
# aSyn UTR inh – MLPCN primary screen, SNCA 5' untranslated region; inhibition, % (tested at 7.5 µM); 300,000 compounds, 0.82% hits; alpha-synuclein 5'UTR reporter, inhibitor activity; in the data active = inhibition above about 60%;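 also: H4 neuroglioblastoma cells stably carrying SNCA 5'UTR luciferase fusion; 0% = DMSO wells and 100% = positive control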
# CSC inhib – cancer stem cell viability inhibitors, primary screen, luminescence. cancer stem cell-like cells viability. inhibition, % at 7.5 µM. 300,000 compounds, 1.1% hits. AID 2717, 2010; in the data active = inhibition above about 75%; tested in HMLE shEcad cells
# Mdm2 MdmX PPI – inhibitors of human Mdm2-MdmX association, primary screen, cell-based, luminescence, split luciferase, SaOS-2, uHTS | SaOS-2 split-luciferase Mdm2/MdmX complementation | inhibition, % at 8 µM | 330,000 compounds, 3% hits;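 active = inhibition of at least 50% at 8 µM in the primary screen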
# Target sequence (O15151 whole entry, looked up): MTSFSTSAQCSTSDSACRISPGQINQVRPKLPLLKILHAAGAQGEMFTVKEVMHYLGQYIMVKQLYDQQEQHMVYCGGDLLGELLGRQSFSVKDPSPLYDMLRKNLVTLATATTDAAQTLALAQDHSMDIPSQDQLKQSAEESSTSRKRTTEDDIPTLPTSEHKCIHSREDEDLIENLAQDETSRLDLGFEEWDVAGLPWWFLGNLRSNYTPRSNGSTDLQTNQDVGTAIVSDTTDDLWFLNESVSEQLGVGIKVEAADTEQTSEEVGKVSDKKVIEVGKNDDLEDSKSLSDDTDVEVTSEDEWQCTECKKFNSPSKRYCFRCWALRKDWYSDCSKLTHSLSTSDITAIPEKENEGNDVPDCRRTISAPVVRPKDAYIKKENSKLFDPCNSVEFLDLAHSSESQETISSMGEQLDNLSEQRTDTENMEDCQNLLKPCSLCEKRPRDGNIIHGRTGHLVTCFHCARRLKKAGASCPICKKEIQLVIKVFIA
# Target sequence (Q00987 whole entry, looked up): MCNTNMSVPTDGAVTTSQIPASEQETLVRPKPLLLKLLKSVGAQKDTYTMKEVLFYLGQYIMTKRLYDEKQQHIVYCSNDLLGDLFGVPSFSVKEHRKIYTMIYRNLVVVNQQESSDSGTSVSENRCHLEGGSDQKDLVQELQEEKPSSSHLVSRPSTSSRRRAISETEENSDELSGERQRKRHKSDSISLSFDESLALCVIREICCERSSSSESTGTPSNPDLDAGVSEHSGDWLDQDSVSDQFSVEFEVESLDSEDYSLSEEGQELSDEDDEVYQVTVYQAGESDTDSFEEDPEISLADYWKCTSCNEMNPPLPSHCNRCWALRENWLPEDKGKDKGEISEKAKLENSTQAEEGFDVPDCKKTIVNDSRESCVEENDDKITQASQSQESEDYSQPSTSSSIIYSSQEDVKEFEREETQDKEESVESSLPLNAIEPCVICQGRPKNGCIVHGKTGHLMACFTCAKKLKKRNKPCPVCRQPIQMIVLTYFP
# Jurkat NFkB inh – inhibitors of induced NF-kB luciferase reporter, primary screen, TCR NF-kB activation inhibitor project, cell-based, luminescence, uHTS; 330,000 compounds, 0.53% hits; inhibition, % at 4 µM; AID 435003, 2010; Jurkat, PMA/ionomycin-induced NF-kB luciferase reporter; in the data active = inhibition above about 50%
# 697 NFkB inh – inhibitors of PMA/ionomycin-induced NF-kB reporter, 697 cells, primary screen, B-cell NF-kB inhibitor project, cell-based, luminescence, uHTS. 697 B-cell NF-kB luciferase reporter, 16 h. inhibition, % at 4 µM. 330,000 compounds, 0.33% hits. AID 435022, 2010; in the data active = inhibition above about 35%
# Active calls of the source: *; / = not tested or not shown.
SMILES,Gli-Sufu antag,aSyn UTR inh,CSC inhib,Mdm2 MdmX PPI,Jurkat NFkB inh,697 NFkB inh
CC[n+]1ccc(/C=C/c2ccc(N(C)C)cc2)c2ccccc21,87*,/,/,/,/,/
O=C(Nc1ccc(OCc2ccccc2)cc1)c1cccnc1,-14,-59,35,6,14,-34
CC(=O)Oc1ccc2nc(/C=C/c3ccccc3)oc(=O)c2c1,-3,-18,9,12,-7,-21
COc1cc(SC#N)ccc1N=Cc1c(C)[nH]n(-c2ccc(Cl)cc2)c1=O,14,-20,-1,23,-13,13
CN(C1CCCCC1)S(=O)(=O)c1ccc(SCC(=O)C(C)(C)C)nc1,6,/,51,14,-9,-2
CNS(=O)(=O)c1cc2c3c(cccc3c1)C(=O)NC2=O,2,71*,57,48,0,4
C=CCOC(=O)C1=C(C)NC(SCC)=C(C#N)C1c1ccc(Cl)cc1 (stereo not drawn),6,67*,40,18,12,18
CCCCCCCCCCCCCCCC[N+](C)(C)CCl,58*,/,/,/,/,/
Cc1oc(CC(C)C)cc1C(=O)Nc1cccc2ccccc12,-5,14,80*,26,5,6
CN(C(=O)COC(=O)c1c2c(nc3ccccc13)/C(=C/c1cccc([N+](=O)[O-])c1)CCC2)C1CCS(=O)(=O)C1 (stereo not drawn),18,72*,8,22,-35,-33
CC(C(Sc1ccccc1N)c1ccccc1)[N+](=O)[O-] (stereo not drawn),10,-83,94*,36,-13,-9
Cc1ccnc(N2CCC(C(=O)Nc3cccc(C(F)(F)F)c3)CC2)n1,10,18,-2,8,-10,13
CN(C)/C=C(\C=N\OCc1ccc(Cl)cc1Cl)C(=O)Nc1ccc(Cl)c(Cl)c1,/,-26,85*,5,-6,-2
O=C(CSc1cc(Cl)ccc1Cl)NCCN1C(=O)CSC1=O,13,/,-18,12,13,14
CCCCOc1ccc(-c2cnc3ccccc3n2)cc1,-33,101*,/,-112,-113,-234
COc1ccc2c(CC#N)c[nH]c2c1,-5,11,1,-12,8,17
CC(C)NC(=O)NC(=O)COC(=O)c1cc[n+]([O-])cc1,-14,14,-16,10,7,5
Cc1ccc(C2C(C#N)=C(N)Oc3cc(N)ccc32)cc1 (stereo not drawn),10,9,27,3,-36,-4
COCCNc1nc(C)cc(-c2cc(C(=O)NCc3ccccc3)on2)n1,-4,5,5,22,-6,13
CCOC(=O)c1cnn(-c2nc(-c3cccc(F)c3)cs2)c1C(F)(F)F,-1,-34,-11,-13,-34,0
O=C(Nc1cccnc1)c1cccc(NC(=O)c2ccco2)c1,3,-22,/,10,-3,18
Cc1ccc(C(=O)Nc2cccc(C(F)(F)F)c2)cc1NC(=O)c1nccnc1N,29,78*,9,30,1,23
CN(C)c1ccc(/C=C2\CCC/C(=C\c3ccccc3)C2=O)cc1,-3,-81,86*,/,/,/
O=C(Nc1ccccc1C(F)(F)F)c1ncn[nH]1,-4,9,-9,-1,-3,12
Cc1nn(CC(=O)N2CCCC2)c(=O)c2cc3cc(F)ccc3n12,-7,-3,-31,31,0,-1
SMILES,Gli-Sufu antag,aSyn UTR inh,CSC inhib,Mdm2 MdmX PPI,Jurkat NFkB inh,697 NFkB inh
Clc1ccccc1CN(Cc1ccccc1)c1ncnc2nc[nH]c12,2,8,51,9,-14,-31
CC(=O)c1sc(NC(=O)C=C(C)C)nc1C,-4,-56,/,-9,-11,6
COc1ccc(CN2CCN(Cc3ccccc3F)CC2)cc1OC,27,18,2,10,3,12
Cc1ccccc1NC(=O)Cc1nnc(SCC(=O)NC2=NCCS2)n1C,11,-6,-16,-20,7,5
C/C(=N\Nc1ncc(Cl)cc1Cl)c1ccccn1,76*,101*,/,/,/,/
O=[N+]([O-])c1cc(/C=N/O)ccc1N1CCCC1,-7,26,-11,3,-18,-16
CN1CCCC1CCNc1ccc2oc3ccccc3c(=O)c2c1 (stereo not drawn),-15,-38,31,2,-130,-63
COc1ccc2[nH]c3c(=O)n(CCCCCC(=O)NCCC(C)C)c(=S)[nH]c3c2c1,1,-16,-7,21,11,17
COCCNC(=O)c1cccc(OC2CCN(Cc3ccccc3C)CC2)c1,19,-3,8,-19,-6,-15
Cc1ccc(NS(=O)(=O)c2cc([N+](=O)[O-])ccc2NNC(=S)Nc2cccc(Cl)c2)c(C)c1,1,-7,100*,/,/,/
C/C(=N\NC(=O)c1c[nH]c2ccccc12)c1ccccn1,-58,72*,20,39,-52,-119
FC(F)(F)c1cccc(NC(=S)NNC(=S)Nc2cccc(C(F)(F)F)c2)c1,/,13,110*,44,-8,8
CC(=O)Nc1ccc(S(=O)(=O)NCCC(=O)OCC(=O)c2cccc(Br)c2)cc1,-12,/,/,18,-6,16
CC(C)(C)c1ccc(NC(=O)N2CCCN(c3c(Cl)cncc3Cl)CC2)cc1,0,18,77*,37,2,-89
COc1cc(C(=O)N/N=C/c2cn(Cc3cccc(F)c3)c3ccccc23)ccc1O,-1,62*,7,17,10,3
O=c1c(Cl)c(NCc2ccccc2Cl)cnn1C12CC3CC(CC(C3)C1)C2,3,-38,95*,24,-4,-20
CCc1ccc(NC(=S)N(CCCN2CCN(C)CC2)Cc2cccs2)cc1,13,0,6,20,-2,3
CC(C)(CCc1ccccn1)C(=O)CCCc1ccccn1,3,/,/,/,/,/
COc1cccc(/C=C2\Oc3ccc(O)cc3C2=O)c1O,-40,83*,-3,-114,7,-56
Cc1cc(O)c(/C=N/OCc2ccc(Cl)cc2Cl)c(=O)o1,-2,14,6,17,3,9
Cc1cccc(C)c1N1CCN(c2nc(N(C)C)oc(=O)c2C#N)CC1,0,15,9,16,-1,3
CC1(C)CN(c2ccccc2)N(C(=O)c2ccc(C#N)cc2)C1=O,-5,/,91*,7,11,18
